Rows were chosen to be rich in hits. Some 8.3% of all compounds tested hit in one or more screens of this group.
RORgamma inh = blocks mouse ROR gamma transcriptional activity | AID 2551 | Drosophila S2 Gal4-RORgamma UAS-luciferase reporter, 20 h | Potency, µM (series often up to 53.6 µM), for inactives: top-dose activity change, negative = inhibition, actives largely listed as inhibitors | P51450 | 5.4% of 310,000 active; also: potency is read from the fitted curve at half-maximal effect; % is scaled to controls: 0 for no effect and ±100 for the full control effect; nearly all actives have a fitted effect of over 60% in size
Target sequence (P51450 whole entry, looked up, the tested form may be a part): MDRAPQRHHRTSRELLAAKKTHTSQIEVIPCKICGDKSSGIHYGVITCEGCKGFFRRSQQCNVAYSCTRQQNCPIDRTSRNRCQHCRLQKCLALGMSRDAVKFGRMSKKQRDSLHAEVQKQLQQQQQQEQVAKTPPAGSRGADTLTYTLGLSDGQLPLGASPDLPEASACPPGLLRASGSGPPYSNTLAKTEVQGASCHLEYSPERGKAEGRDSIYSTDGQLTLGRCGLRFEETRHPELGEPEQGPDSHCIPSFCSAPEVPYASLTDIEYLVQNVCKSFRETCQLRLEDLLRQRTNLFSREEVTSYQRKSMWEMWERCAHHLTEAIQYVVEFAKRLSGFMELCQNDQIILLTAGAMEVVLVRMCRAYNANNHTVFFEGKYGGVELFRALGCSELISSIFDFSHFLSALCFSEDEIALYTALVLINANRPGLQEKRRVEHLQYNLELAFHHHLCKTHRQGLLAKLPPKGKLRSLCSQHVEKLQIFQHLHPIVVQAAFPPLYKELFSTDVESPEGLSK
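Compounds are pin-transferred onto Drosophila Schneider cells expressing a copper-inducible Gal4–ROR gamma transactivation domain fusion. After 1 hr, copper sulfate is added to 700 uM final; luciferase is read 20 hr later.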
BCR signal inh = chronic active BCR signaling inhibition | Potency, µM (doses to about 46.1 µM), inactives show at the top dose activity change, negative = inhibition, actives largely listed as inhibitors | 0.05% of 340,000 active | ABC-DLBCL IkBa-CBG/CBR reporter, luminescence ratio, 4 h; active = well fitted inhibition curve with a large enough effect in the signal ratio, with a control signal flat, not every such curve was filed as active; inconclusive = small, poorly fitted or top-dose-only effect, or effect the other way, or a change in a side signal; the % refers to the signal ratio;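 also: potency is read from the fitted curve at half-maximal effect; plate controls were basal doxycycline-induced cells for no effect and cells given 10 µM MG132 for full effect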
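Compounds up to 46 uM were incubated four hours with TMD8 cells whose green CBG68 luciferase is fused to IkappaBalpha; red CBR luminescence normalised the signal, and concentration-effect curves were fitted to fusion, red and ratio data.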
SW480 rerep = DNA re-replication induction in SW480 cells. AID 624297. 1.8% of 340,000 active. Potency, µM (doses to about 46.1 µM), for the others: top-dose re-replication activation, hits mostly activators. SW480 DNA re-replication, Hoechst DNA content imaging, 48 h; also: potency is read from the fitted curve at half-maximal effect; % of control where 0% means no effect; nearly all actives have a fitted effect of over 55% in size
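Per well, 250 cells were exposed to pinned compound for 48 hr. Nuclear DNA was visualised with Hoechst (40 min, 37 C) and total object intensity recorded by fluorescence scanning.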
Giardia killer = kills Giardia lamblia. Giardia lamblia trophozoite viability. activity change, % at 7.66 µM, hits read low. 0.15% of 340,000 active; in the data active = activity change below about -80%; inconclusive = between about -30% and that limit;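 also: parasites exposed to compound for two days anaerobically before the ATP read; % is scaled to controls: 0 for no effect and ±100 for the full control effect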
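Luminescent ATP signal served as the viability read-out, measured 15-30 min after adding ATP detection reagent to trophozoites that had been incubated with compounds for 48 hrs at 37 deg C anaerobically at 100 cells/well.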
Gal4-VP16 FLuc = Gal4-VP16 reporter inhibition counter-screen; 3.5% of 310,000 active; Potency, µM (series often up to 53.6 µM), without a hit: top-dose activity, negative = inhibition, most hits filed as inhibitors; Drosophila S2 Gal4-VP16 UAS-luciferase, luminescence, 20 h; AID 2546;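 also: Gal4-VP16 expression switched on by copper sulfate through the metallothionein promoter; potency is read from the fitted curve at half-maximal effect; % is scaled to controls: 0 for no effect and ±100 for the full control effect; nearly all actives have a fitted effect of over 50% in size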
MCF10A rereplic = induces DNA re-replication in MCF 10a normal breast cells | AID 624296 | 2.9% of 350,000 active | MCF 10A DNA re-replication, Hoechst nuclear intensity, 48 h | Potency, µM (top dose mostly 46.1 µM), without a hit: top-dose activity, positive = re-replication, hits mostly activators; also: potency is read from the fitted curve at half-maximal effect; % of control where 0% means no effect; nearly all actives have a fitted effect of over 50% in size
* marks the source's active call; other numbers are inactive results; ? = inconclusive; . = no result shown; [ ] = remark or other dose. Unless noted, calls follow the shape of the dose curve; as a rule, active = well fitted curve in the direction sought with a large enough effect; inconclusive = small, poorly fitted or top-dose-only effect, or another doubt; inactive = no such curve, though single readings can be large; an effect the other way counts as inactive or inconclusive.

SMILES	RORgamma inh	BCR signal inh	SW480 rerep	Giardia killer	Gal4-VP16 FLuc	MCF10A rereplic
COc1ccc(OC)c(C2C=C(c3ccc(C)c(C)c3)Nc3nnnn32)c1 (centres undefined)	?	0%	7.3µM*	-4	4%	?
COc1ccc(NC(=O)COc2cccc(-n3cnnn3)c2)cc1Cl	.	0%	6.5µM*	8	.	-5%
CC(C)N(C)S(=O)(=O)c1ccc(NC(=O)CSC(=S)N2CCCC2)cc1	.	-11%	-2%	19	.	13%
CCCn1c(=O)c(C(=O)NCCc2ccccc2)c(O)c2ccccc21	-73%	9%	-2%	-16	?	9%
CC12CCC(=O)C=C1CCC1C2C(=O)CC2(C)C1CC[C@]2(O)C(=O)CO (some centres undefined)	8%	-14%	5%	?	-8%	1%
O=C(NCCCn1ccnc1)c1ccc(NS(=O)(=O)c2cccc([N+](=O)[O-])c2)cc1	.	-2%	-4%	-13	.	6%
O=C(CSc1nccn1-c1ncc(C(F)(F)F)cc1Cl)c1ccc(Cl)cc1	16µM*	3%	1%[9.22 µM]	2	?	7%
CCN1CCCc2cc(CN(CCN3CCOCC3)C(=S)Nc3cc(F)cc(F)c3)ccc21	7.1µM*	?	3%	-22	1%[10 µM]	1%
Cc1nn(-c2ccccc2)c(C)c1-c1cc(C(=O)N/N=C/c2ccc(O)cc2)[nH]n1	?	?	22%	5	17%	18µM*
CC(Cc1cccs1)NC(=O)Nc1ccc([N+](=O)[O-])cc1 (centres undefined)	?	6%	-19%	-11	15%	6%
O=C1OCCN1C(=O)[C@H]1[C@H](c2ccc(Cl)cc2)C(c2ccccc2)=NN1c1ccccc1	-9%	8%	?	-2	-1%	?
O=C(/C=C/c1ccc(Cl)cc1)Nc1ccc(CN2CCOCC2)cc1	45%	16%	?	-7	-13%	16%
CCOc1ccc(S(=O)(=O)N2CCN=C2c2ccccc2)cc1	-14%	-6%	7.3µM*	-6	1%	21µM*
COc1ccc(CCNC(=O)C2c3ccccc3C(=O)N2Cc2ccccc2)cc1OC (centres undefined)	.	0%	.	.	.	.
O=C(NCCN1CCOCC1)c1c(O)nc2sccn2c1=O	.	-5%	?	0	.	-11%
O=C(/C=C/c1ccccc1)NC(=S)N1CCSCC1	7.9µM*	-8%	-3%	0	10µM*	-6%
COc1ccccc1-c1ccc2ncnc(N(C)Cc3ccco3)c2c1	14%	.	.	.	?	.
Clc1ccc(-c2nc3cc(CN4CCCCC4)ccc3o2)cc1	6%	6%	-9%	9	6%	10%
CCCC1=C(C(=O)OCC)C(/C=C/c2ccccc2)n2ncnc2N1 (centres undefined)	20µM*	?	?	-18	-3%	?
CCN(CC)c1ccc(NC(=S)Nc2ccc(F)cc2)cc1	8.9µM*	-4%	3%	-3	?	-35%
Cc1nc(-c2ccccc2)sc1C1(C)CC(c2c(Cl)cccc2Cl)=NO1 (centres undefined)	36%	?	-40%[9.22 µM]	0	-5%	?
Fc1ccccc1-c1nc2c(s1)CCc1onc(-c3ccc(Br)cc3)c1-2	.	.	-4%	-7	.	3%
O=C(Nc1ncnc2sc3c(c12)CCCCC3)c1ccccc1	11µM*	24%	-9%	-1	20µM*	0%
CCCN1C(=O)/C(=C/c2ccc(N3CCOCC3)cc2)NC1=S	4µM*	?	2%	0	7.9µM*	15%
Cc1ccc2c(c1C)-c1c(ccc(C)c1C)C(=O)C2=O	.	.	3.3µM*	-8	.	4.1µM*
SMILES	RORgamma inh	BCR signal inh	SW480 rerep	Giardia killer	Gal4-VP16 FLuc	MCF10A rereplic
CCN1CCCC1CN(Cc1cc2ccc(C)cc2[nH]c1=O)C(=S)Nc1ccc(F)cc1 (centres undefined)	-7%	?	-5%	9	-6%	6.5µM*
c1ccc2c(c1)nnn1c3ccccc3nc21	?	9%	.	.	?	.
CCCCOc1cccc(/C=C(\C#N)C(=O)NC2CC2)c1	?	-2%	-4%	-8	-23%	?
CCCCCCC(C)n1[nH]c(=O)c2c(C)cc(=O)[nH]c21 (centres undefined)	7.1µM*	1%	?	29	4µM*	?
O=C(CN1C(=O)COc2ccc(Cl)cc21)N1CCCCC1	3%	3%	1%	5	0%	1%
Cc1ccc(S(=O)(=O)Nc2ccccc2CNc2cccc(C)n2)cc1	16%	0%	70%	18	-7%	5%
Cc1cccc(NC(=O)c2nc[nH]c2C(=O)N[C@@H](C)C(=O)OCc2ccccc2)c1	8.9µM*	4%	3%[9.22 µM]	8	13µM*	?
CCN(CC)CCn1nc2c3c(cccc3c1=O)-c1ccccc1-2	-10%	?	9.2µM*	-3	-6%	21%
COc1cc(C2Oc3ccccc3C=C2[N+](=O)[O-])cc(OC)c1OC (centres undefined)	?	?	?	?	13µM*	?
c1cncc(-c2nc(N3CCCCCC3)c3ccccc3n2)c1	11µM*	-1%	-7%	3	?	6%
O=C(O)/C(=C\c1cccc(O)c1)c1ccc(S(=O)(=O)N2CCCC2)s1	.	5%	-1%	7	.	-2%
CCN(CC1COc2ccccc2O1)C(=S)NC1CC2CCC1C2 (centres undefined)	8.9µM*	?	1%	-15	?	1%
Cc1cccc(C(=O)NC(=S)Nc2ccc(S(=O)(=O)N3CCN(C)CC3)cc2)c1	13µM*	2%	-4%	-21	?	?
CC(C)Cc1c2c([nH]c(=S)c1C#N)CCCC2	6.3µM*	0%	13µM*	-12	?	3%
O=C(OCc1cc(Cl)ccc1OC(F)F)c1cc(S(=O)(=O)O)ccc1O	-17%	?	.	.	0%	.
C/C(N)=C(/C#N)C(=O)COC(=O)CSc1ccccc1	-40%	-2%	6%	20	8%	1%
C=CCC[C@@H](Cc1ccc(F)cc1)C(=O)O[C@H](CNC(=O)[C@@H](CC=C)CC(=O)N[C@H](CO)Cc1ccccc1)c1ccccc1	.	5%	?	-11	.	-1%
CC(=O)N1CCN(C(=S)NC(=O)c2ccc(F)cc2)CC1	.	2%	21%	-5	.	1%
COc1ccccc1CNC(=O)c1ccccc1C(=O)NC(C)(C)C(=O)NCc1ccccc1OC	-6%	3%	-15%	-5	-1%	2%
CCOC(=O)C1=C(C)NC(=S)N(C(C)=O)C1c1ccc(Cl)cc1 (centres undefined)	7.9µM*	?	-1%	0	18µM*	-3%
O=C1OCCN1C(=O)[C@H]1[C@H](c2ccc(F)cc2)C(c2ccc(F)cc2)=NN1c1ccc(Br)cc1	2%[40.7 µM]	2%	?	-23	19%[40.7 µM]	?

Bioassay records (PubChem BioAssay)
